Experimental data published in PubChem BioAssay (EPA / NIEHS).
Records with an inconclusive call do not appear. The source made the active and inactive calls. How the source made its calls, unless noted: active means hit-call score of the fitted dose curve at least 0.9, where 1 is the maximum; inconclusive means response in the unintended direction; inactive means score below 0.9.

Legend:
[1] = Tanguay_ZF_120hpf_JAW_legacy: (Legacy) Oregon State University Tanguay Lab 120 Hour Post-fertilization zebrafish Assay for Jaw Malformation (AID 2283638);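 on AC50: active means more embryos with jaw malformation than DMSO controls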
Outline: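 Steps: dechorionate 4 hpf embryos (pronase); plate 1/well at 6 hpf; add test chemical, 0.64% DMSO final; seal, cover, hold at 28C statically to 120 hpf; score jaw defect presence/absence microscopically. Dead embryos not scored.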

[2] = Tanguay_ZF_120hpf_OTIC_legacy: (Legacy) Oregon State University Tanguay Lab 120 Hour Post-fertilization zebrafish Assay for Otic Vesicle Malformation (AID 2283639)
Outline: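 Statically exposed wild-type 5D zebrafish embryos, kept sealed and dark at 28C through 120 hours post fertilization, were examined by brightfield microscopy for otic vesicle defects. Responses were recorded as present or absent and analysed relative to DMSO.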

[3] = Tanguay_ZF_120hpf_PE_legacy: (Legacy) Oregon State University Tanguay Lab 120 Hour Post-fertilization zebrafish Assay for Pericardial Edema (AID 2283640)
Outline: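 Embryos from wild-type 5D adults were staged, then dosed in 0.64% DMSO. They were kept sealed in the dark at 28C until 120 hpf. Pericardial edema was then recorded as present or absent.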

[4] = Tanguay_ZF_120hpf_BRAI_legacy: (Legacy) Oregon State University Tanguay Lab 120 Hour Post-fertilization zebrafish Assay for Brain Malformation (AID 2283641)
Outline: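 Wild-type 5D larvae, static waterborne exposure to 120 hpf, 28C, 0.64% v/v DMSO. Brightfield scoring of brain defects, binary; dead embryos excluded. Positive ctrl 5uM trimethyltin chloride.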

[5] = Tanguay_ZF_120hpf_PFIN_legacy: (Legacy) Oregon State University Tanguay Lab 120 Hour Post-fertilization zebrafish Assay for Pectoral Fin Malformation (AID 2283648);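 further: each larva judged yes or no for fin defect by brightfield with dead larvae skipped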
Outline: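 Pectoral fin malformation was recorded as a binary endpoint at 120 hpf in wild-type Tropical 5D larvae, which had been dechorionated and exposed statically from 6 hpf at 28C in 0.64% DMSO. Dead embryos were excluded.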

[6] = Tanguay_ZF_120hpf_CFIN_legacy: (Legacy) Oregon State University Tanguay Lab 120 Hour Post-fertilization zebrafish Assay for Caudal Fin Malformation (AID 2283649)
Outline: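 Binary presence or absence of caudal fin malformation at 120 hpf, read by brightfield microscopy, with DMSO as baseline. Larvae came from 5D wild-type embryos exposed statically from 6 hpf at 28C after pronase dechorionation.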

[7] = Tanguay_ZF_120hpf_CIRC_legacy: (Legacy) Oregon State University Tanguay Lab 120 Hour Post-fertilization zebrafish Assay for Circulatory Malformation (AID 2283651)
Outline: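 Embryos are dechorionated at 4 hpf, plated one per well at 6 hpf, then held under static exposure at 28C until 120 hpf. Malformations are recorded as binary calls; mortality excludes other endpoints.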

[8] = Tanguay_ZF_120hpf_SWIM_legacy: (Legacy) Oregon State University Tanguay Lab 120 Hour Post-fertilization zebrafish Assay for Swim Bladder Malformation (AID 2283654);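 further: swim bladder malformation in each larva scored yes or no under brightfield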
Outline: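 Scoring is binary for swim bladder defects at 120 hpf, by brightfield inspection of zebrafish larvae. Embryos were exposed singly from 6 hpf after pronase dechorionation, at 28C with 0.64% DMSO; mortality excluded scoring.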

[9] = Tanguay_ZF_120hpf_NC_legacy: (Legacy) Oregon State University Tanguay Lab 120 Hour Post-fertilization zebrafish Assay for Notochord and Tail Malformation (AID 2283656)
Outline: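 Binary scoring of notochord distortion by brightfield microscopy; embryos dying were not scored. Wild-type Tropical 5D embryos, chorion removed, exposed singly and statically from 6 to 120 hpf, 28C, sealed, 0.64% DMSO.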

[10] = Tanguay_ZF_120hpf_SOMI_legacy: (Legacy) Oregon State University Tanguay Lab 120 Hour Post-fertilization zebrafish Assay for Somite Malformation (AID 2283647)
Outline: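 Read-out: presence or absence of somite malformation in 120 hpf larvae, gain-of-signal relative to DMSO baseline. Embryos lacked chorion (pronase, 4 hpf) and were exposed statically from 6 hpf at 28C; dead larvae not scored.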

[11] = Tanguay_ZF_120hpf_PIG_legacy: (Legacy) Oregon State University Tanguay Lab 120 Hour Post-fertilization zebrafish Assay for Pigmentation Malformation (AID 2283650)
Outline: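 Pigment malformation recorded as a binary call at 120 hpf in zebrafish (Tropical 5D) exposed singly from 6 hpf after pronase dechorionation. Static, sealed, 28C exposure, 0.64% DMSO; mortality excludes scoring; positive-direction fit against DMSO.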

[12] = Tanguay_ZF_120hpf_TRUN_legacy: (Legacy) Oregon State University Tanguay Lab 120 Hour Post-fertilization zebrafish Assay for Truncated Body (AID 2283655)
Outline: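 Truncated body is recorded as a binary endpoint at 120 hpf by brightfield imaging of wild-type 5D larvae. Exposure runs statically from 6 hpf at 28C with 0.64% DMSO; embryos dying earlier are not scored.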

[13] = Tanguay_ZF_120hpf_TR_legacy: (Legacy) Oregon State University Tanguay Lab 120 Hour Post-fertilization zebrafish Assay for Touch Response (AID 2283667)
Outline: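 Binary touch-response endpoint in larvae at 120 hpf after static waterborne exposure from embryo stage (28°C, 0.64% DMSO vehicle, 5 uM trimethyltin chloride as positive control); embryos dead at 24 or 120 hpf excluded; fitted as gain versus DMSO.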

[14] = tested on: Thyroperoxidase (TPO), gene 54314; experiment: CCTE_Simmons_AUR_rTPO: CCTE's Amplex UltraRed Assay for Thyroperoxidase (TPO) Inhibition, Simmons Lab (AID 2283662);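 on AC50: potency for loss of signal meaning inhibition of peroxidase activity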
Outline: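 Rat thyroid microsomes (5 ug protein) were incubated with test compound (8 concentrations, 5 nM–87.5 uM final, 0.5% DMSO), 25 uM Amplex UltraRed and 300 uM H2O2 in 200 mM phosphate buffer for 30 min at 37C in the dark; fluorescence read at 544/590 nm.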

[15] = CCTE_Simmons_CellTiterGLO_HEK293T: Viability Assessment in CCTE's Assays for Thyroperoxidase (TPO) Inhibition, Simmons Lab (AID 2283665);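 on AC50: cells exposed to compound for 24 h before readout; actives reduce ATP signal below DMSO vehicle meaning cytotoxicity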
Outline: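 Cells were seeded overnight, then exposed to an eight-point series up to 87.5 uM final for 24 hours. CellTiter-Glo reagent was added and luminescence read after 20 min, giving ATP-based viability versus DMSO.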

[16] = read-out: solute carrier (SLC22A6), SLC22A6 (gene 9356); experiment: LTEA_HepaRG_SLC22A6: Life Technologies and Expression Analysis (LTEA) Assay for solute carrier (SLC22A6) using HepaRG (AID 2283653; active means hit-call score of the fitted dose curve at least 0.9, where 1 is the maximum; inactive means score below 0.9); conditions: mRNA level, 48 h; actives raise or lower the signal
Outline: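 Read-out is SLC22A6 transcript level by qRT-PCR, normalised to three housekeeping genes and fitted for gain or loss relative to 0.5% DMSO vehicle. Human HepaRG cells received chemicals at up to 100 uM for 48 h.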

[17] = read-out: solute carrier (SLC10A1), SLC10A1 (gene 6554); experiment: LTEA_HepaRG_SLC10A1: Life Technologies and Expression Analysis (LTEA) Assay for solute carrier (SLC10A1) using HepaRG (AID 2283657; active means hit-call score of the fitted dose curve at least 0.9, where 1 is the maximum; inactive means score below 0.9); conditions: mRNA level, 48 h; actives raise or lower the signal
Outline: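 SLC10A1 transcript measured by TaqMan qRT-PCR, housekeeping-normalised, after 48 h chemical treatment of human HepaRG cells. Eight concentrations (half-log, max 100 uM, 0.5% DMSO vehicle) in duplicate; fitted bidirectionally against DMSO baseline.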

[18] = read-out: matrix metalloproteinase-1 (MMP1), MMP1 (gene 4312); experiment: LTEA_HepaRG_MMP1: Life Technologies and Expression Analysis (LTEA) Assay for matrix metalloproteinase-1 (MMP1) using HepaRG (AID 2283658; active means hit-call score of the fitted dose curve at least 0.9, where 1 is the maximum; inactive means score below 0.9); conditions: mRNA level, 48 h; actives raise or lower the signal
Outline: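 HepaRG, ~100,000 cells/well, 48 h pre-culture; serum-free induction medium; test chemical 8 conc (max 100 uM, half-log), duplicate, 48 h; 0.5% DMSO; qRT-PCR MMP1, housekeeping-normalized; gain/loss fit vs DMSO.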

[19] = read-out: Cytochrome P450 (CYP24A1_1), CYP24A1 (gene 1591); experiment: LTEA_HepaRG_CYP24A1_1: Life Technologies and Expression Analysis (LTEA) Assay for Cytochrome P450 (CYP24A1_1) using HepaRG (AID 2283671; active means hit-call score of the fitted dose curve at least 0.9, where 1 is the maximum; inactive means score below 0.9); conditions: mRNA level, 48 h; actives raise or lower the signal
Outline: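 Differentiated human HepaRG cells were exposed in duplicate for 48 h in serum-free induction medium to eight concentrations (top 100 uM, half-log steps, 0.5% DMSO). CYP24A1 mRNA was quantified by TaqMan qRT-PCR, normalized to ACTB, GAPDH and POLR2A, and fitted bidirectionally versus DMSO.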

Measured: AC50

CC[C@H](NC(=O)c1cc(F)ccc1NS(=O)(=O)c1cccc2cccnc12)c1ccccc1
inactive: [1] | [2] | [3] | [4] | [5] | [6] | [7] | [8] | [9]

COCC(C)OCC(C)OCC(C)O (stereo not drawn)
not listed: [3] | [13] | [14] | [15] | [16] | [17] | [18] | [19]
inactive: all other assays above

Cc1cccc2ccccc12
not listed: [12] | [14] | [15] | [16] | [17] | [18] | [19]
inactive: all other assays above

CC(=O)N1CCN(c2ccc(OC[C@H]3CO[C@](Cn4ccnc4)(c4ccc(Cl)cc4Cl)O3)cc2)CC1
active: [14] 19.2 µM | [15] 1.26 µM
inactive: [2] | [3] | [10] | [6] | [7] | [8] | [9]

CCN(CC)C(=O)c1cc(S(=O)(=O)Cc2ccccc2)c(N2CCC(c3ccccc3)CC2)cc1N(CC)CCN(C)C
active: [4] 13.8 µM
not listed: [3] | [6] | [11] | [12] | [13] | [14] | [15]
inactive: all other assays above

CC(C)(O)c1ccc(CNC(=O)c2cccnc2Oc2ccc3nonc3c2)cc1
inactive: [1] | [2] | [4] | [10] | [5] | [6] | [7] | [8]

c1ccc2n[nH]nc2c1
not listed: [3] | [12] | [14] | [15] | [16] | [17] | [18] | [19]
inactive: all other assays above

Cc1c2ccccc2c(C)c2c1ccc1ccccc12
active: [6] 25.8 µM | [15] 17.2 µM
not listed: [3] | [8] | [12] | [16] | [17] | [18] | [19]
inactive: all other assays above

CO[C@H]1/C=C/O[C@@]2(C)Oc3c(C)c(O)c4c(O)c(c(/C=N/N5CCN(C)CC5)c(O)c4c3C2=O)NC(=O)/C(C)=C\C=C\[C@H](C)[C@H](O)[C@@H](C)[C@@H](O)[C@@H](C)[C@H](OC(C)=O)[C@@H]1C
inactive: [1] | [2] | [10] | [5] | [6] | [11] | [7] | [8] | [15]
active: [14] 3.3 µM

NCc1cccc(C2CCN(C(=O)c3ccc(C#Cc4ccccc4F)o3)CC2)c1
inactive: [1] | [2] | [4] | [10] | [6] | [11] | [8] | [9] | [14]
active: [15] 9.98 µM

c1ccc(C[n+]2cccc3ccccc32)cc1
inactive: [1] | [2] | [4] | [10] | [5] | [6] | [11] | [7] | [9] | [13]

COc1cc(C(=O)NC2CCN(C)CC2)ccc1Nc1ncc2c(n1)N(C1CCCC1)CC(F)(F)C(=O)N2C
inactive: [2] | [10] | [5] | [6] | [11] | [8]
active: [1] 34.6 µM | [4] 12.3 µM | [9] 33 µM | [14] 40.7 µM | [15] 15.3 µM

CN1C(=O)CC[C@H]1c1cccnc1
inactive: [1] | [3] | [4] | [10] | [5] | [6] | [11] | [7] | [8] | [9]

COc1ccc2cc(S(=O)(=O)N[C@H](CC(=O)N[C@H](Cc3ccc(CN4[C@H](C)CCC[C@@H]4C)cc3)C(=O)N(C)C(C)C)c3ccc4c(c3)OCO4)ccc2c1
inactive: [1] | [4] | [5] | [6] | [11] | [7] | [8] | [12] | [9] | [13]

CCCCCCCCCC(=O)O
inactive: [1] | [4] | [10] | [5] | [6] | [11] | [7] | [8] | [9]

O=C(O)c1ccccc1C(=O)OCc1ccccc1
inactive: [2] | [3] | [4] | [5] | [6] | [11] | [7] | [8] | [9] | [13]

CCN(Cc1cccc(S(=O)(=O)O)c1)c1ccc(C(=C2C=CC(=[N+](CC)Cc3cccc(S(=O)(=O)O)c3)C=C2)c2ccccc2S(=O)(=O)[O-])cc1
inactive: [1] | [2] | [10] | [5] | [6] | [11] | [7]
active: [14] 19.2 µM | [15] 4.21 µM

CCCCCCCC[Si](OCC)(OCC)OCC
inactive: [1] | [2] | [4] | [10] | [6] | [11] | [8] | [12] | [9]

Cc1cn([C@H]2C[C@H](N=[N+]=[N-])[C@@H](CO)O2)c(=O)[nH]c1=O
inactive: [1] | [2] | [10] | [6] | [11] | [7] | [8] | [9]

O=C(Nc1ccc(Cl)cc1)Nc1ccc(Cl)c(Cl)c1
active: [14] 18.9 µM | [15] 1.73 µM
not listed: [3] | [12] | [16] | [17] | [18] | [19]
inactive: all other assays above
